Data from PubChem BioAssay (EPA / NIEHS).
The source made the active and inactive calls. Rule for the calls: active = hit-call score of the fitted dose curve at least 0.9, where 1 is the maximum; inactive = score below 0.9.

How the values were obtained:
Conditions in all cases: mRNA level, 48 h; actives raise or lower the signal
[1] = read-out: adenosine kinase (ADK) gene, ADK (gene 132); test: LTEA_HepaRG_ADK: Life Technologies and Expression Analysis (LTEA) Assay for adenosine kinase (ADK) gene using HepaRG (AID 2283471)
Summary of the method: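 Read-out is ADK transcript level measured by qRT-PCR and normalised to three housekeeping genes. Cells are human HepaRG, dosed for 48 h at up to 100 uM in 0.5% DMSO. Gain or loss of signal is fitted against DMSO controls.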

[2] = read-out: Alpha-fetoprotein (AFP) gene, AFP (gene 174); test: LTEA_HepaRG_AFP: Life Technologies and Expression Analysis (LTEA) Assay for Alpha-fetoprotein (AFP) gene using HepaRG (AID 2283472)
Summary of the method: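 AFP transcript measured by TaqMan qRT-PCR with three housekeeping genes for normalization, after 48 h chemical treatment of HepaRG cells (top 100 uM, half-log steps, 0.5% DMSO). Gain or loss fitted against vehicle.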

BCL2L11 (gene 10018) = test: LTEA_HepaRG_BCL2L11: Life Technologies and Expression Analysis (LTEA) Assay for Bcl-2 (BCL2L11) gene using HepaRG (AID 2283473)
Summary of the method: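 Differentiated human HepaRG cells were exposed 48 h in serum-free induction medium to eight half-log concentrations up to 100 uM in 0.5% DMSO, in duplicate. BCL2L11 mRNA was quantified by TaqMan qRT-PCR, normalized to ACTB, GAPDH and POLR2A; induction or repression fitted versus DMSO.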

[3] = read-out: Apolipoprotein A-V (APOA5) gene, APOA5 (gene 116519); test: LTEA_HepaRG_APOA5: Life Technologies and Expression Analysis (LTEA) Assay for Apolipoprotein A-V (APOA5) gene using HepaRG (AID 2283474)
Summary of the method: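 Differentiated HepaRG cells in serum-free induction medium, exposed 48 h in duplicate to eight half-log concentrations topping at 100 uM (0.5% DMSO). APOA5 mRNA by Fluidigm TaqMan qRT-PCR, normalized to ACTB, GAPDH and POLR2A; bidirectional fit versus DMSO.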

[4] = read-out: Apoptosis regulator Bcl-2 (Homo sapiens) (UniProt P10415); test: LTEA_HepaRG_BCL2: Life Technologies and Expression Analysis (LTEA) Assay for Bcl-2 gene using HepaRG (AID 2283475)
Summary of the method: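 qRT-PCR of BCL2 transcript, normalized to three housekeeping genes (ACTB, GAPDH, POLR2A), after 48 h chemical exposure of HepaRG cells; concentrations top 100 uM with half-log dilutions, 0.5% DMSO vehicle, duplicates; changes up or down fitted relative to vehicle.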

[5] = read-out: Bcl-2 (BID) gene, BID (gene 637); test: LTEA_HepaRG_BID: Life Technologies and Expression Analysis (LTEA) Assay for Bcl-2 (BID) gene using HepaRG (AID 2283476)
Summary of the method: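 Duplicate 48 h treatments of HepaRG cells in serum-free induction medium spanned 100 uM downward in half-log steps, 0.5% DMSO. Transcript change quantified by qRT-PCR against three housekeeping genes, fitted up or down versus DMSO.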

Caspase-3 (Homo sapiens) = Caspase-3 (Homo sapiens) (UniProt P42574); test: LTEA_HepaRG_CASP3: Life Technologies and Expression Analysis (LTEA) Assay for cysteine-aspartic acid protease (CASP3) using HepaRG (AID 2283477)
Summary of the method: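 Differentiated HepaRG cells, plated 48 h, were treated in duplicate in serum-free induction medium for 48 h with eight half-log concentrations up to 100 uM in 0.5% DMSO. CASP3 mRNA measured by qRT-PCR, normalized to ACTB, GAPDH, POLR2A.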

[6] = read-out: Cytochrome P450 (CYP24A1), CYP24A1 (gene 1591); test: LTEA_HepaRG_CYP24A1: Life Technologies and Expression Analysis (LTEA) Assay for Cytochrome P450 (CYP24A1) using HepaRG (AID 2283478)
Summary of the method: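 HepaRG cells plated 48 h, then exposed in duplicate in serum-free induction medium for 48 h to 8-point half-log series from 100 uM in 0.5% DMSO. CYP24A1 mRNA by Fluidigm qRT-PCR, normalized to ACTB, GAPDH, POLR2A; bidirectional fit versus DMSO.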

[7] = read-out: Cytochrome P450 (CYP1A2), CYP1A2 (gene 1544); test: LTEA_HepaRG_CYP1A2: Life Technologies and Expression Analysis (LTEA) Assay for Cytochrome P450 (CYP1A2) using HepaRG (AID 2283479)
Summary of the method: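 Differentiated human HepaRG cells in serum-free induction medium exposed 48 hours in duplicate to 8 half-log concentrations from 100 uM, 0.5% DMSO. CYP1A2 mRNA quantified by qRT-PCR, normalized to ACTB, GAPDH and POLR2A; bidirectional fitting versus DMSO.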

[8] = read-out: cysteine-aspartic acid protease (CASP8), CASP8 (gene 841); test: LTEA_HepaRG_CASP8: Life Technologies and Expression Analysis (LTEA) Assay for cysteine-aspartic acid protease (CASP8) using HepaRG (AID 2283480)
Summary of the method: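 qRT-PCR readout of CASP8 mRNA, normalized to three housekeeping genes, after 48 h chemical exposure of HepaRG cells; 8-point half-log series, top 100 uM, 0.5% DMSO vehicle. Bidirectional curve fitting against DMSO baseline.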

[9] = read-out: Cytochrome P450 (CYP2B6), CYP2B6 (gene 1555); test: LTEA_HepaRG_CYP2B6: Life Technologies and Expression Analysis (LTEA) Assay for Cytochrome P450 (CYP2B6) using HepaRG (AID 2283481)
Summary of the method: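 Differentiated human HepaRG cells in serum-free induction medium, dosed in duplicate for 48 h over 8 half-log concentrations topping at 100 uM (0.5% DMSO). CYP2B6 mRNA measured by TaqMan qRT-PCR, normalized to ACTB, GAPDH, POLR2A; bidirectional fit versus DMSO.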

[10] = read-out: Cytochrome P450 2C19 (Homo sapiens) (UniProt P33261); test: LTEA_HepaRG_CYP2C19: Life Technologies and Expression Analysis (LTEA) Assay for CYP2C19 using HepaRG (AID 2283482)
Summary of the method: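 Differentiated HepaRG cells in serum-free induction medium exposed 48 h in duplicate, 8 concentrations from 100 uM by half-log steps in 0.5% DMSO. CYP2C19 mRNA measured by TaqMan qRT-PCR, normalized to ACTB, GAPDH, POLR2A. Bidirectional fit versus DMSO.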

CYP2C8 (gene 1558) = test: LTEA_HepaRG_CYP2C8: Life Technologies and Expression Analysis (LTEA) Assay for CYP2C8 using HepaRG (AID 2283483)
Summary of the method: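 HepaRG (human liver line), 48 h chemical exposure, 8-pt half-log series from 100 uM, 0.5% DMSO vehicle. Readout: CYP2C8 transcript by qRT-PCR, housekeeping-normalized. Bidirectional fit vs DMSO baseline.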

CYP2C9 (gene 1559) = test: LTEA_HepaRG_CYP2C9: Life Technologies and Expression Analysis (LTEA) Assay for CYP2C9 using HepaRG (AID 2283484)
Summary of the method: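 HepaRG, 48 h dosing, 8-pt half-log series, top 100 uM, 0.5% DMSO vehicle. Read-out: CYP2C9 transcript by TaqMan qRT-PCR, housekeeping-normalized (ACTB/GAPDH/POLR2A). Gain or loss fitted vs DMSO baseline.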

CYP2E1 (gene 1571) = test: LTEA_HepaRG_CYP2E1: Life Technologies and Expression Analysis (LTEA) Assay for CYP2E1 using HepaRG (AID 2283485)
Summary of the method: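 CYP2E1 transcript measured by Fluidigm qRT-PCR against three housekeeping genes in human HepaRG cells treated 48 h (top 100 uM, half-log steps, 0.5% DMSO vehicle). Gain or loss fitted relative to DMSO baseline.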

CYP4A11 (gene 1579) = test: LTEA_HepaRG_CYP4A11: Life Technologies and Expression Analysis (LTEA) Assay for CYP4A11 using HepaRG (AID 2283486)
Summary of the method: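 Differentiated HepaRG cells, 48 h after plating, exposed in duplicate for 48 h to 8 half-log concentrations up to 100 uM in 0.5% DMSO in serum-free induction medium. CYP4A11 mRNA measured by TaqMan qRT-PCR, normalized to ACTB, GAPDH and POLR2A.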

[11] = read-out: Cytochrome P450 3A4 (Homo sapiens) (UniProt P08684); test: LTEA_HepaRG_CYP3A4: Life Technologies and Expression Analysis (LTEA) Assay for CYP3A4 using HepaRG (AID 2283487)
Summary of the method: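 HepaRG, 48 h exposure, 8-pt CRC from 100 uM (half-log), 0.5% DMSO, duplicates; serum-free induction medium. Readout: CYP3A4 mRNA, qRT-PCR, ACTB/GAPDH/POLR2A normalization. Bidirectional fit vs DMSO.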

[12] = read-out: DNA damage-inducible transcript 3 (DDIT3), DDIT3 (gene 1649); test: LTEA_HepaRG_DDIT3: Life Technologies and Expression Analysis (LTEA) Assay for DNA damage-inducible transcript 3 (DDIT3) using HepaRG (AID 2283488)
Summary of the method: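 DDIT3 transcript was quantified by qRT-PCR with ACTB/GAPDH/POLR2A normalization after 48 h chemical treatment of differentiated HepaRG cells in 0.5% DMSO. Dosing was eight-point, half-log, top 100 uM, duplicate wells. Curves fitted bidirectionally versus DMSO.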

[13] = read-out: Pro-epidermal growth factor (Homo sapiens) (UniProt P01133); test: LTEA_HepaRG_EGF: Life Technologies and Expression Analysis (LTEA) Assay for Epidermal growth factor (EGF) using HepaRG (AID 2283489)
Summary of the method: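 HepaRG cells (~100,000/well, 48 h pre-culture) exposed in duplicate for 48 h in serum-free induction medium to 8 half-log concentrations up to 100 uM in 0.5% DMSO. EGF mRNA by qRT-PCR, normalized to ACTB/GAPDH/POLR2A; bidirectional fit versus DMSO.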

[14] = read-out: Early growth response protein 1 (EGR1) transcription factor, EGR1 (gene 1958); test: LTEA_HepaRG_EGR1: Life Technologies and Expression Analysis (LTEA) Assay for Early growth response protein 1 (EGR1) transcription factor using HepaRG (AID 2283490)
Summary of the method: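 HepaRG, 48 h exposure, 8-pt half-log series from 100 uM, 0.5% DMSO vehicle; EGR1 transcript by TaqMan qRT-PCR (Fluidigm array), housekeeping-normalized; bidirectional fit relative to DMSO baseline.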

Measured: outcome

Chain of Apoptosis regulator Bcl-2 (Homo sapiens) (P10415 whole entry, looked up): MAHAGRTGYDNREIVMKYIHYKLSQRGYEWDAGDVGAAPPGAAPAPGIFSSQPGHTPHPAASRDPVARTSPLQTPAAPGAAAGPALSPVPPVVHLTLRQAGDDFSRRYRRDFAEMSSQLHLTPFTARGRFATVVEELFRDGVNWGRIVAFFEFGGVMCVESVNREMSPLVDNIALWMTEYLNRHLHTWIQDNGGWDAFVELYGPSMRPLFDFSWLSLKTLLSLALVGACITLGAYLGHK
Chain of Cytochrome P450 3A4 (Homo sapiens) (P08684 whole entry, looked up): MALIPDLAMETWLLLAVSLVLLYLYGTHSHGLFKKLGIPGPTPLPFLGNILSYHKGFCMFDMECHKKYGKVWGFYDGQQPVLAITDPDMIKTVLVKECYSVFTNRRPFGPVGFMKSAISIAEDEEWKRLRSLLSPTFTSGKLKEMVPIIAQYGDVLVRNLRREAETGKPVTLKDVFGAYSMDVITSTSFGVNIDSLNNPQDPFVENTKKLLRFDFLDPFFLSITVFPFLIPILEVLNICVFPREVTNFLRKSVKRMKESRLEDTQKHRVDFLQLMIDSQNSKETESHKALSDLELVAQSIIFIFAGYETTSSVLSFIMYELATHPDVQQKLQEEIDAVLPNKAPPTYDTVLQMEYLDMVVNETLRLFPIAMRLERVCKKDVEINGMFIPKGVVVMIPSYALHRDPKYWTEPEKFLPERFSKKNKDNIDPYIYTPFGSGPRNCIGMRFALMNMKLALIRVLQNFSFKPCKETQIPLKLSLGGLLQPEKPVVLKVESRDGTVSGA
Chain of Caspase-3 (Homo sapiens) (P42574 whole entry, looked up): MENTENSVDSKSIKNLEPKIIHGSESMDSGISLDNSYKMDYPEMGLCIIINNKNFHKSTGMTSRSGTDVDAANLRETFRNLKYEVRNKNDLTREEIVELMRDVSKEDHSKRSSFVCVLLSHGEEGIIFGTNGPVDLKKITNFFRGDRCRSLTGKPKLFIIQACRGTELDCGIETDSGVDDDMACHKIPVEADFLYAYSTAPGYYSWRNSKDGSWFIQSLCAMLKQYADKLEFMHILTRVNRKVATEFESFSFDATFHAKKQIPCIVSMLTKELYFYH
Chain of Cytochrome P450 2C19 (Homo sapiens) (P33261 whole entry, looked up): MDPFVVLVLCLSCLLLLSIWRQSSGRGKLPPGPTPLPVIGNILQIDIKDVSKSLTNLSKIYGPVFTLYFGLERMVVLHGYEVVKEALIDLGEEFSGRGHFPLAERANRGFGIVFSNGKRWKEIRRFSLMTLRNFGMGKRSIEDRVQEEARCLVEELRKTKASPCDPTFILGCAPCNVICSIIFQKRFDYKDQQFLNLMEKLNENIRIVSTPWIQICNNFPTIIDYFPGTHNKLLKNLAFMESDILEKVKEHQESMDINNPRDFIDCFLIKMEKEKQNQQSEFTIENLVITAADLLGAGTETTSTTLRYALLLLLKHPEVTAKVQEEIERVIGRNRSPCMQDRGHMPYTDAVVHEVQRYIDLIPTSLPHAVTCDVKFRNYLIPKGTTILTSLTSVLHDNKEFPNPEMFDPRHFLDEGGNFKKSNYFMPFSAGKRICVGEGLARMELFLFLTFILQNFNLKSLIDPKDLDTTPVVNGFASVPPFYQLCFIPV

COCC(C)OCC(C)O (stereo not given)
inactive: all assays above

CN(C)C=O
inactive: all assays above

Oc1cccc(O)c1
inactive: all assays above
